# Where “and” joins values, the source holds several entries; their conditions need not be identical. Equal values may be shown once. Calls of active or inactive are those of the source. Cut-off read from the data, not from the text of the source, unless noted: active = inhibition above about 80%; inactive = the rest.
# Experiments:
# [1] = LFS_MB_P medulloblastoma growth inhibition, cell-based, chromothripsis tumors, cisplatin or BGB combos (AID 1671449); details: LFS_MB_P medulloblastoma cells;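 note: cells exposed for 96 hours; 0% = vehicle DMSO and 100% = killing by high DMSO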
# [2] = growth inhibition of BT084 medulloblastoma cells, cell-based, ICGC_MB145, cisplatin and BGB IC40 combos (AID 1671461); details: drug combinations, stronger effect = higher value;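 note: cells exposed to drugs for 96 hours; 0% = vehicle DMSO and 100% = high DMSO full killing control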
# [3] = HDN33 neuroblastoma growth inhibition, cell-based, chromothripsis tumors, cisplatin or BGB combos (AID 1671450); details: HDN33 neuroblastoma cells, stronger effect = higher value;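 note: cells exposed to compound for four days; 0% = vehicle DMSO and 100% = cell killing by high DMSO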
# [4] = ICB984 medulloblastoma cell growth inhibition, synergistic combos for chromothripsis tumors, cisplatin or BGB combos (AID 1671451; call rule not given here;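 note: cells exposed for 96 hours before readout; 0% = vehicle DMSO and 100% = killing by high DMSO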); details: ICB984 medulloblastoma cells, drug combinations, stronger effect = higher value
# [5] = LFS_MB_1R medulloblastoma cell growth inhibition, synergistic combos for chromothripsis tumors, cisplatin or BGB combos (AID 1671452); details: LFS_MB_1R medulloblastoma cells, stronger effect = higher value;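 note: cells exposed for 96 hours before readout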
# [6] = HTB85 osteosarcoma cell growth inhibition, synergistic combos for chromothripsis tumors, BGB or cisplatin IC20 combos (AID 1671453); details: HTB85 osteosarcoma cells, drug combinations, stronger effect = higher value;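 note: cells exposed for 96 hours before readout; 0% = vehicle DMSO and 100% = high DMSO killing control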
# [7] = CRL2098 osteosarcoma cell growth inhibition, synergistic combos for chromothripsis tumors, BGB or cisplatin IC20 combos (AID 1671454); details: CRL2098 osteosarcoma cells, drug combinations, stronger effect = higher value;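 note: cells exposed for 96 h before readout; 0% = vehicle DMSO and 100% = killing by high DMSO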
# [8] = HD-MB03 medulloblastoma cell growth inhibition, synergistic combos for chromothripsis tumors, BGB or cisplatin IC20 combos (AID 1671455; in the data active = inhibition above about 83%;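 note: 0% = vehicle DMSO and 100% = high DMSO as cytotoxic control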); details: HD-MB03 medulloblastoma cells, stronger effect = higher value
# [9] = UWB1.289 ovarian carcinoma cell growth inhibition, synergistic combos for chromothripsis tumors, BGB or cisplatin combos (AID 1671456); details: UWB1.289 ovarian carcinoma cells, stronger effect = higher value;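 note: cells exposed to compound for four days; 0% = vehicle DMSO and 100% = killing by high DMSO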
# [10] = LFS_MB_2R medulloblastoma cell growth inhibition, synergistic combos for chromothripsis tumors, cisplatin combos (AID 1671457); details: LFS_MB_2R medulloblastoma cells, stronger effect = higher value;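 note: cells exposed to compound for four days before readout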
# [11] = MDA-MB-436 breast carcinoma cell growth inhibition, synergistic combos for chromothripsis tumors, BGB or cisplatin combos (AID 1671458; call rule not given here;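 note: cells exposed for 96 hours; 0% = vehicle DMSO and 100% = killing by high DMSO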); details: MDA-MB-436 breast carcinoma growth inhibition, drug combinations, stronger effect = higher value
# [12] = UWB1.289_BRCA1 ovarian cancer growth, cell-based, BGB or cisplatin combinations (AID 1671459); details: UWB1.289 BRCA1 ovarian carcinoma, drug combinations, stronger effect = higher value
# [13] = human astrocyte viability loss, single and combined drugs, cytotoxicity control for chromothriptic childhood tumor combination screen, cell-based, BGB or cisplatin IC20 combos (AID 1671460); details: Human astrocytes, drug combinations, stronger effect = higher value;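 note: cells exposed to compounds for 96 hours before viability readout; 0% = vehicle and 100% = killing control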
# [14] = growth inhibition of RCMB18 medulloblastoma cells, cell-based, cisplatin and BGB IC40 combos (AID 1671462); details: stronger effect = higher value;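 note: cells exposed to compound for four days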
# [15] = growth inhibition of CRL1545 osteosarcoma cells, cell-based, cisplatin and BGB IC20 combos (AID 1671464); details: stronger effect = higher value;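 note: cells exposed to compound for 96 hours before readout; 0% = vehicle DMSO and 100% = high DMSO killing control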
# [16] = measured here: combination with BGB IC40, at 0.05 µM
# [17] = measured here: with BGB IC20 combination, at 0.5 µM
# [18] = measured here: with cisplatin IC20 combination, at 0.5 µM
# [19] = measured here: combination with cisplatin, at 0.5 µM
# [20] = measured here: combination with cisplatin, at 5 µM
smiles,measurement,setting,value
CCc1c2c(nc3ccc(OC(=O)N4CCC(N5CCCCC5)CC4)cc13)-c1cc3c(c(=O)n1C2)COC(=O)C3(O)CC (stereo not given),inhibition,[1]; [16],-19.5% and -4.73% and -44.6%
same,inhibition,[2]; at 0.5 µM,-22.5% (inactive) and 1.41% (inactive) and -20.7% (inactive)
CN(C)C(=S)NN=C(c1ccccn1)c1ccccn1,inhibition,"[1]; at 0.5 µM, stronger effect = higher value",9.49% (inactive)
same,inhibition,"[1]; measured here: combination with BGB IC20, at 0.005 µM",65.9%
same,inhibition,"[1]; measured here: combination with BGB IC40, at 0.005 µM",60.3%
same,inhibition,[1]; [16],73.6%
same,inhibition,"[1]; measured here: combination with cisplatin, at 0.5 µM, stronger effect = higher value",14.7%
same,inhibition,"[1]; measured here: combination with cisplatin, at 5 µM, stronger effect = higher value",65.2%
same,inhibition,"[3]; BGB combo, at 5 µM",93.5%
same,inhibition,[3]; at 0.5 µM,96.3% (active)
same,inhibition,"[3]; cisplatin combo, at 5 µM",96.8%
same,inhibition,[3]; [17],96.5%
same,inhibition,[3]; [18],96.3%
same,inhibition,"[3]; single agent, at 5 µM",95.4%
same,inhibition,"[4]; BGB IC20 combo, at 0.005 µM",49.9%
same,inhibition,"[4]; BGB IC40 combo, at 0.005 µM",48.2%
same,inhibition,"[4]; BGB IC40 combo, at 0.05 µM",88.6%
same,inhibition,[4]; at 0.5 µM,-3.29% (inactive)
same,inhibition,"[4]; cisplatin combo, at 0.05 µM",88.1%
same,inhibition,"[4]; cisplatin combo, at 0.5 µM",-11.8%
same,inhibition,"[4]; cisplatin combo, at 5 µM",27.2%
same,inhibition,"[4]; measured here: 5 uM single agent, at 5 µM",32%
same,inhibition,[5]; at 0.5 µM,82.5% (active)
same,inhibition,[5]; [16],62.2%
same,inhibition,[5]; [19],96.8%
same,inhibition,[5]; [20],91.5%
same,inhibition,[6]; at 0.5 µM,89.9% (active)
same,inhibition,"[6]; measured here: with BGB IC20, at 0.5 µM",85.2%
same,inhibition,"[6]; measured here: with BGB IC20, at 5 µM",92.5%
same,inhibition,"[6]; measured here: with cisplatin IC20, at 0.5 µM",91%
same,inhibition,"[6]; measured here: with cisplatin IC20, at 5 µM",88.7%
same,inhibition,"[6]; single agent, at 5 µM",90.5%
same,inhibition,[7]; at 0.5 µM,98% (active)
same,inhibition,"[7]; measured here: combination with BGB at IC20, at 0.5 µM",97.8%
same,inhibition,"[7]; measured here: combination with cisplatin at IC20, at 0.5 µM",98.6%
same,inhibition,[8]; at 0.5 µM,86.8% (active)
same,inhibition,"[8]; measured here: combo with BGB at IC20, at 0.5 µM",70.3%
same,inhibition,"[8]; measured here: combo with cisplatin at IC20, at 0.5 µM",93.8%
same,inhibition,[9]; at 0.5 µM,88% (active)
same,inhibition,"[9]; measured here: inhibition with BGB combination, at 0.05 µM",90.6%
same,inhibition,"[9]; measured here: inhibition with cisplatin combination, at 0.05 µM",92.1%
same,inhibition,[10]; at 0.5 µM,61.3% (inactive)
same,inhibition,[10]; [19],70.1%
same,inhibition,[10]; [20],64.5%
same,inhibition,[11]; at 0.5 µM,81.2% (active)
same,inhibition,"[11]; measured here: BGB combination, at 0.5 µM",73.4%
same,inhibition,"[11]; measured here: BGB combination, at 5 µM",86%
same,inhibition,"[11]; measured here: cisplatin combination, at 0.5 µM",85.1%
same,inhibition,"[11]; measured here: cisplatin combination, at 5 µM",93.7%
same,inhibition,"[12]; BGB combination, concentration series, at 5 µM",121%
same,inhibition,[12]; at 0.5 µM,87% (active)
same,inhibition,"[12]; cisplatin combination, concentration series, at 5 µM",127%
same,inhibition,[13]; at 0.5 µM,77.8% (inactive)
same,inhibition,"[13]; measured here: combo with BGB IC20, at 0.5 µM",77.7%
same,inhibition,"[13]; measured here: combo with cisplatin IC20, at 0.5 µM",72.8%
same,inhibition,[2]; at 0.5 µM,72.7% (inactive)
same,inhibition,"[2]; cisplatin combination, at 0.5 µM",77.7%
same,inhibition,"[2]; cisplatin combination, at 5 µM",74%
same,inhibition,"[2]; measured here: BGB IC40 combination 0.05 uM, at 0.05 µM",80.3%
same,inhibition,"[2]; single agent, at 5 µM",83.9%
same,inhibition,[14]; at 0.5 µM,82.2% (active)
same,inhibition,"[14]; cisplatin combo, at 5 µM",90.5%
same,inhibition,"[14]; measured here: BGB IC40 combination, at 0.05 µM",80.1%
same,inhibition,[14]; [19],86%
same,inhibition,"[14]; single agent, at 5 µM",94.3%
same,inhibition,[15]; at 0.5 µM,96.9% (active)
same,inhibition,[15]; [17],97.1%
same,inhibition,[15]; [18],96.8%
same,inhibition,"[15]; single agent, at 0.05 µM",88.4%
same,inhibition,"[15]; single agent, at 5 µM",89.2%
